The source of these data is paper PMC8159961, “Exploring protein hotspots by optimized fragment pharmacophores” (Nature Communications, 2021).

The structures appear in SMILES notation. Unmarked numbers belong to inactive results. No rule for the calls is given here.

Chain of histone methyltransferase SET domain containing 2 (SETD2) (Q9BYW2 whole entry, looked up, the tested form may be a part): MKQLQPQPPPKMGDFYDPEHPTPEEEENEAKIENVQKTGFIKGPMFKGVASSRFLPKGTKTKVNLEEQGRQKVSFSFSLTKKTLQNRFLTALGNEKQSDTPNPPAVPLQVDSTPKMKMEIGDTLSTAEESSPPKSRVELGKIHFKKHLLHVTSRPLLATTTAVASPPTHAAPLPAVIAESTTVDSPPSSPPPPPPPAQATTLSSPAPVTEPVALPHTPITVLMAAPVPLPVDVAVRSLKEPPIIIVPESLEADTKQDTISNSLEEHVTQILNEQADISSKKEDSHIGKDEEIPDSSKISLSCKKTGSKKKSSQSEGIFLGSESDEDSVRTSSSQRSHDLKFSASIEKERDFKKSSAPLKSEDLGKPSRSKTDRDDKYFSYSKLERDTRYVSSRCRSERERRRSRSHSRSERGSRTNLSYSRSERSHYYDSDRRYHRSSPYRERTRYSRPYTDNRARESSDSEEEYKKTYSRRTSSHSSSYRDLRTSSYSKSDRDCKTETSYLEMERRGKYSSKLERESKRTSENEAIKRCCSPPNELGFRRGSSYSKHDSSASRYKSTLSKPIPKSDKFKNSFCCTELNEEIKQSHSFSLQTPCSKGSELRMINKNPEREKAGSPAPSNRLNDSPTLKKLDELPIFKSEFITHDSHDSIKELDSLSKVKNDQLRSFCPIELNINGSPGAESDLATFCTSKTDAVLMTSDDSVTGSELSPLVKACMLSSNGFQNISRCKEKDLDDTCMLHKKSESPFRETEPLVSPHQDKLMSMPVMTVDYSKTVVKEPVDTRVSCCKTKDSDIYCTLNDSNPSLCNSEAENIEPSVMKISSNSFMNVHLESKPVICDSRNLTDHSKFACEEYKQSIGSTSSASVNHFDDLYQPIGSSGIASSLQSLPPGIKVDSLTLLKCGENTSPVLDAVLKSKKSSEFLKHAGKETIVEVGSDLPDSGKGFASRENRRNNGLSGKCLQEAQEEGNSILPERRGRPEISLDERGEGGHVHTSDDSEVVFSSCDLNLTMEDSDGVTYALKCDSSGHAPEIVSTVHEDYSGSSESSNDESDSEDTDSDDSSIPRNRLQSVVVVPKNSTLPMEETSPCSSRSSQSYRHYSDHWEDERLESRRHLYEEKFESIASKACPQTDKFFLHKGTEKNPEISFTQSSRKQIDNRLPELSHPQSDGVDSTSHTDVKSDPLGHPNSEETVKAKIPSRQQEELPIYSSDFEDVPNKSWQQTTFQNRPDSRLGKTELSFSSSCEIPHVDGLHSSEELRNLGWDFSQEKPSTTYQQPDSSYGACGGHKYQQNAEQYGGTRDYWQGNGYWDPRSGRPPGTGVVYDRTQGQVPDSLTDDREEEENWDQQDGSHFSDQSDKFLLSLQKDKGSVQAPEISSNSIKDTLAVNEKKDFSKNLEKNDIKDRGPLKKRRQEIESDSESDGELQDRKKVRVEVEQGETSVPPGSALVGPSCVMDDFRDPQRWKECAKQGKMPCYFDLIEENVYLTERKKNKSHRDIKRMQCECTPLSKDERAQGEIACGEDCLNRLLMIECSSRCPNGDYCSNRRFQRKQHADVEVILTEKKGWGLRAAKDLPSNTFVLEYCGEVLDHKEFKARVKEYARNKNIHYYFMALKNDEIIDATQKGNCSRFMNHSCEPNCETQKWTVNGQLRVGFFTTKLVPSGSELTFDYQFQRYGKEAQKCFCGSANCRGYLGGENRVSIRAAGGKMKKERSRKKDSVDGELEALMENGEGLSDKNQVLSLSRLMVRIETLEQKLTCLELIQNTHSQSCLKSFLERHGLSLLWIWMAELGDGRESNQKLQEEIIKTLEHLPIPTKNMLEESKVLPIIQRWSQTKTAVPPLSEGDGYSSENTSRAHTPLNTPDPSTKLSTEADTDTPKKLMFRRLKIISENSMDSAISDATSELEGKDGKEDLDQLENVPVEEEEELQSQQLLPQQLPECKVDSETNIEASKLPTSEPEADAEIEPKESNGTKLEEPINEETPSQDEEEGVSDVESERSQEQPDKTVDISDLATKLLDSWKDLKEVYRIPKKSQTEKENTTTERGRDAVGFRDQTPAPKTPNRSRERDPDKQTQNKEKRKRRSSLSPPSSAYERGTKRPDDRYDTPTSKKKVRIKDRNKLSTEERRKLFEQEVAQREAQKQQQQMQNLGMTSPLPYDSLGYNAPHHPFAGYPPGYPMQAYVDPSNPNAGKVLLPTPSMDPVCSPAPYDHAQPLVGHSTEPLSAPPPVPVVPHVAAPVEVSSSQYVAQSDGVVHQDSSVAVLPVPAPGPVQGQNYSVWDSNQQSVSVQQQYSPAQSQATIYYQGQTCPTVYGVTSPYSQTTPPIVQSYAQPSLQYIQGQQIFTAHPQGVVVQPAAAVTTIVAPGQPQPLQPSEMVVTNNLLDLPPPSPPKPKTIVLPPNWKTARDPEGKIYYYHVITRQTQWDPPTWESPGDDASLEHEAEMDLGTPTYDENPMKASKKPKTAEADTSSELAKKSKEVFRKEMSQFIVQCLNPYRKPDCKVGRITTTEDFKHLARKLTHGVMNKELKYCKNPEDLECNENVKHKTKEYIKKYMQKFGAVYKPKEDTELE

The target in this assay is histone methyltransferase SET domain containing 2 (SETD2) (Homo sapiens, UniProt Q9BYW2). The assay is described as follows: primary screen, binary call; higher = more effect of the substance. The method, then:
The Chemiluminescence assay evaluates SETD2 specific tri -methylation activity towards histone H3K36. The kit consist s of recombinant SETD2, S-adenosylmethionine and a specific H3K36me3 antibody and was performed according to the manufacturer’s protocol (Catalo g- No. 52060, https://bpsbioscience.com/setd2 -chemiluminescent-assay-kit-52060). Values were blank corrected and normalized . Enzymatic activities were calculated relative to the positive control of the kit (full enzymatic activity) and to the known SET doma in inhibitor Sinefungin28 used as negative control (complete enzymatic activity inhibition). Compounds used were diluted in DMSO.
As to `NC1CCc2ccccc21` (stereo not shown), the SETD2 is 0.
As to `NCC1(c2ccccc2)CCOCC1`, the SETD2 was 0.
On to `O=C(c1ccccc1F)N1CCNCC1`, for which the SETD2 was 0.
Take `O=C1CCN(c2ccccn2)CC1`: the SETD2 is 0.
As for `Fc1ccc2c(C3CCNCC3)c[nH]c2c1`, the figure is 0.
As for `O=c1[nH]c2c(s1)CCC2`, the SETD2 is 0.
Consider `Oc1ccccc1N1CCCCC1`, for which the SETD2 is 0.
As to `Oc1cnc(-c2ccccc2)nc1`, the SETD2 was 0.
As for `CC1(C)OC(=O)c2cc(Br)c(O)cc2O1`, the figure is 0.
As for `CC(=O)c1sc(-c2ccc(O)cc2)nc1C`, the figure is 0; as for `COc1ccccc1N1CCNCC1`, 0.
In the case of `CS(=O)(=O)c1ccc(N2CCNCC2)cc1`, the SETD2 is 0.
As for `O=c1ccc2c([nH]1)CCCC2`, the figure is 0; as for `Cc1nccn1Cc1cccc(C#N)c1`, 0.
As for `N#CC1CCS(=O)(=O)C1` (stereo not shown), the figure is 0; as for `O=C1CCN(c2ccncc2)CC1`, 0.
For the compound `COc1ccccc1CC1CCNCC1.Cl`, the SETD2 is 0.
As for `O=C1NC(=O)/C(=C\c2cccs2)N1`, the figure is 1 (active); as for `CN1CC(=O)NC1=O`, 0.
As for `CN(C)c1cc(CN)ccn1`, the figure is 0; as for `CCn1cnc2ccccc21`, 0.
`Cc1cc(-c2ccccc2)n[nH]1`: the SETD2 is 0.
As for `O=C(NC1CC1)c1ccccc1O`, the figure is 0.
For the compound `O=C1CNCCN1c1ccccc1`, the SETD2 was 0.
As for `O=c1[nH]ncc2c1oc1ccccc12`, the figure is 0.
As for `N#Cc1ccc(C(=O)N2CCOCC2)cc1`, the figure is 0; as for `Cc1cc(C)c2c(=O)[nH]n(C)c2n1`, 0.
For the compound `CCc1ccc(NC2=NCCCS2)cc1`, the SETD2 was 0.
Regarding `Clc1ccc2nnnn2n1`, the SETD2 is 0.
`N[C@H]1c2ccccc2C[C@H]1CO`: the SETD2 was 0.
As for `O=C1NC2(CCCC2)Nc2ccccc21`, the figure is 0.
With `O=C(O)C1CCCN(C(=O)N2CCCC2)C1` (stereo not shown), the SETD2 was 0.
As for `Cn1c(N)nc2ccccc21`, the figure is 1 (active).
On to `FC1(F)CNCC(F)(F)O1`, for which the SETD2 was 0.
As for `CS(=O)(=O)c1ccc(OC(F)(F)F)cc1`, the figure is 0.
Regarding `c1ccc2c(N3CCNCC3)ccnc2c1`, the SETD2 is 0.
Regarding `O=C(O)c1cccc(Nc2ncccn2)c1`, the SETD2 was 0.
As for `CCc1nccn1CC(=O)O`, the figure is 0.
As for `COC(=O)c1c(C)nc(C2CC2)[nH]c1=O`, the figure is 0; as for `O=C(CN1CCNCC1)c1ccccc1`, 0.
